# Measurements: PubChem BioAssay (EPA / NIEHS)
# The source made the active and inactive calls. Rule for the calls: active = hit-call score of the fitted dose curve at least 0.9, where 1 is the maximum; inactive = score below 0.9.
# Tests used:
# [1] = molecular target: Bile acid receptor (Homo sapiens) (UniProt Q96RI1); assay: ATG_IR1_CIS: Attagene CIS-FACTORIAL HepG2 Assay for human Nuclear Receptor Subfamily 1 Group H Member 4 (NR1H4), IR1 submotif (AID 2282946); conditions: IR1 reporter transcription, actives raise or lower the signal
# Bile acid receptor (Homo sapiens), sequence (Q96RI1 whole entry, looked up): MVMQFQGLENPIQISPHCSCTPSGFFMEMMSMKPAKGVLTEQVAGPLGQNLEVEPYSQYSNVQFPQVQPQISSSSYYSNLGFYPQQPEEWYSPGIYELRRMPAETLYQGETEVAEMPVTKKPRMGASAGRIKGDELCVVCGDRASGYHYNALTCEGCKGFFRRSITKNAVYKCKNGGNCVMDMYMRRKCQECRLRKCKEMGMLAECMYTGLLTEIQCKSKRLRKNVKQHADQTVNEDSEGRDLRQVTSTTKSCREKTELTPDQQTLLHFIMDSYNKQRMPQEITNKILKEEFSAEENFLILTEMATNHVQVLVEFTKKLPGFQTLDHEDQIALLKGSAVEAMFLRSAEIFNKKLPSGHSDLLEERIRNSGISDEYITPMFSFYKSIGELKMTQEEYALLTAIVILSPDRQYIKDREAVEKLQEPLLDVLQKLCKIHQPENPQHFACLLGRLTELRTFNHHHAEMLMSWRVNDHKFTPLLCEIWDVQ
# Method in brief: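 Fluorescence of capillary-separated, HpaI-digested RT-PCR reporter products gave IR1-element mRNA induction in HepG2 cells 24 h after dosing. Endogenous transcription factors drove the cis-regulated reporters; activity was fitted bidirectionally against DMSO.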
# [2] = ATG_M_32_CIS: Attagene CIS-FACTORIAL HepG2 Assay for M32 Transcription Factor (Internal Marker) (AID 2282949); conditions: HepG2 Attagene cis-factorial M32 reporter, mRNA; actives raise or lower the signal;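 note: background control marker of the multiplexed CIS panel rather than a real target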
# Method in brief: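 Transient MRTU transfection of HepG2; 24 h compound treatment; TriZol RNA, oligo(dT) RT, reporter PCR, 6-FAM primer extension, HpaI cut, CE. Gain/loss of signal vs DMSO.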
# [3] = ATG_M_06_CIS: Attagene CIS-FACTORIAL HepG2 Assay for M06 Transcription Factor (Internal Marker) (AID 2282950); conditions: HepG2 Attagene CIS-FACTORIAL M06 internal marker reporter; actives raise or lower the signal
# Method in brief: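 Terse: HepG2, transient MRTU transfection (FuGene 6), 24 h dosing; total RNA, oligo(dT) RT, PCR, FAM label, HpaI cut, capillary electrophoresis; bidirectional fit vs DMSO baseline; background-control endpoint.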
# [4] = molecular target: Hypoxia-inducible factor 1-alpha (Homo sapiens) (UniProt Q16665); assay: ATG_HIF1a_CIS: Attagene CIS-FACTORIAL HepG2 Assay for human Hypoxia Inducible Factor 1 (HIF1A) (AID 2282951); conditions: HepG2 Attagene cis-factorial HIF1a reporter transcription; actives raise or lower the signal
# Hypoxia-inducible factor 1-alpha (Homo sapiens), sequence (Q16665 whole entry, looked up): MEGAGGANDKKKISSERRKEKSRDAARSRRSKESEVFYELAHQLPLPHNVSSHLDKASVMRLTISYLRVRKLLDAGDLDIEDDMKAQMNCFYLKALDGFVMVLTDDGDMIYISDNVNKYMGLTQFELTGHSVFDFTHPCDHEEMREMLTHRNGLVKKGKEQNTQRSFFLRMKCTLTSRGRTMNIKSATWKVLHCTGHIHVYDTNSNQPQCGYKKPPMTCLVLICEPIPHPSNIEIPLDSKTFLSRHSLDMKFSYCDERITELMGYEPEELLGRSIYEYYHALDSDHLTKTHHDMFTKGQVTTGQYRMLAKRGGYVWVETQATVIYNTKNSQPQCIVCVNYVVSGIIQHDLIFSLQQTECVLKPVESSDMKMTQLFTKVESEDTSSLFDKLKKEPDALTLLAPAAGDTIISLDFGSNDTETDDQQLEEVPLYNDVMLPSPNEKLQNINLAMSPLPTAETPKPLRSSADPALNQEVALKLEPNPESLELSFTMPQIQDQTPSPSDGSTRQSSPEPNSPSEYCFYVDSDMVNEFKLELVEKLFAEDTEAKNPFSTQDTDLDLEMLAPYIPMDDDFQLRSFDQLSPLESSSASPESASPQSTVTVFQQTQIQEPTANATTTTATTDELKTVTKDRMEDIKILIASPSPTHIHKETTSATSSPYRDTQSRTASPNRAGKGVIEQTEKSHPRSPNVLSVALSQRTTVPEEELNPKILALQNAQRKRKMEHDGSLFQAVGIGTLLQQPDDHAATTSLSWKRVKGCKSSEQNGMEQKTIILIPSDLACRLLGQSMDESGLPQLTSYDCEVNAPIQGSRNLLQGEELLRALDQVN
# Method in brief: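 After 24 h chemical exposure of reporter-transfected HepG2 cells, reporter cDNA was PCR-amplified, labelled by 6-FAM primer extension (2 min 95 C, 20 s 68 C, 10 min 72 C), HpaI-cut (2 h, 37 C) and analysed by CE.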
# [5] = molecular target: Hepatocyte nuclear factor 6 (Homo sapiens) (UniProt Q9UBC0); assay: ATG_HNF6_CIS: Attagene CIS-FACTORIAL HepG2 Assay for human Hepatocyte Nuclear Factor 6 (HNF6) (AID 2282952); conditions: HepG2 Attagene cis-factorial HNF6 reporter transcription; actives raise or lower the signal
# Hepatocyte nuclear factor 6 (Homo sapiens), sequence (Q9UBC0 whole entry, looked up): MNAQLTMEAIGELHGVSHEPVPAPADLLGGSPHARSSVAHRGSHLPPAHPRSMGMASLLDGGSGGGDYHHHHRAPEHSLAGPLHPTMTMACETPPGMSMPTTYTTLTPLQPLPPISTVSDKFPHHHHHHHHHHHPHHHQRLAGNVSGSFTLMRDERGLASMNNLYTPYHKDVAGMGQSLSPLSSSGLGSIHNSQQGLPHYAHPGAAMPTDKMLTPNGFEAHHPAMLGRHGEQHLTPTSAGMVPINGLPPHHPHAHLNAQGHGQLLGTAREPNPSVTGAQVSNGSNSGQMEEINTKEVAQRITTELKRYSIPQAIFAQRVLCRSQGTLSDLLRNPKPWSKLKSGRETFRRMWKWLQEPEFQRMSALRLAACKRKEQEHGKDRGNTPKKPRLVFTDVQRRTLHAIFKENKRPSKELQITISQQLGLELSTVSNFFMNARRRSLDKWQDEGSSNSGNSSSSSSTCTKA
# Method in brief: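 Endogenous factor activity read in transiently transfected HepG2 via promoter-regulated reporter transcripts. RNA harvested 24 h post-dosing, reverse-transcribed, PCR-amplified, FAM-labelled, HpaI-digested and resolved by capillary electrophoresis; fitted in both directions against DMSO.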
# [6] = molecular target: Heat shock factor protein 1 (Homo sapiens) (UniProt Q00613); assay: ATG_HSE_CIS: Attagene CIS-FACTORIAL HepG2 Assay for human Heat Shock Transcription Factor 1 (HSE) (AID 2282953); conditions: HepG2 HSE cis-reporter, Attagene RNA transcription; actives raise or lower the signal
# Heat shock factor protein 1 (Homo sapiens), sequence (Q00613 whole entry, looked up, the tested form may be a part): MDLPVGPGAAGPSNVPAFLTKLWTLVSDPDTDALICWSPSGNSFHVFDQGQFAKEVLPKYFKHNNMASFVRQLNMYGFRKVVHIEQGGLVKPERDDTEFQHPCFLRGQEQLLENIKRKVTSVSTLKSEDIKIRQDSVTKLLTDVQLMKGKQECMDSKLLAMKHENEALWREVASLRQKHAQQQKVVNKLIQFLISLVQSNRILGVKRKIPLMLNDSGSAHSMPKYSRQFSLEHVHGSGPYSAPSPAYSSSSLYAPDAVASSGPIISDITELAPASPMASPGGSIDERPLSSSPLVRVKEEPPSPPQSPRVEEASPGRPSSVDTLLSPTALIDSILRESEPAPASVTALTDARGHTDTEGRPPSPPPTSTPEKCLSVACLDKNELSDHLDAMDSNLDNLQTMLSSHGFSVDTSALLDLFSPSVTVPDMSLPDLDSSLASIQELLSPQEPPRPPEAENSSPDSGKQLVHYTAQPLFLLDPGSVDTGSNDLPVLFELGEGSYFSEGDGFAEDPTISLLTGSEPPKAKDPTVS
# Method in brief: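 Read-out: fluorescence of reporter-specific RT-PCR fragments separated by capillary electrophoresis. HepG2 carrying transfected cis-element reporter units; 24 h dosing; activity fitted in both directions relative to DMSO baseline.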
# [7] = ATG_MRE_CIS: Attagene CIS-FACTORIAL HepG2 Assay for human Metal Responsive Element (MRE) (AID 2282954); conditions: HepG2 MRE cis-reporter transcription, Attagene multiplex; actives raise or lower the signal
# Method in brief: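 RT-PCR/capillary electrophoresis readout of reporter mRNA, 24 h post-dosing, in HepG2 cells transfected with multiplexed cis-regulated reporter constructs. Gain or loss of signal fitted bidirectionally against DMSO baseline.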
# [8] = ATG_GRE_CIS: Attagene CIS-FACTORIAL HepG2 Assay for human Glucocorticoid Response Elements (GRE) (AID 2282947); conditions: HepG2 GRE cis-reporter, Attagene multiplex mRNA; actives raise or lower the signal
# Method in brief: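 Read-out: fluorescent reporter-transcript fragments separated by capillary electrophoresis after RT-PCR. Transiently transfected HepG2 cells carrying cis-element-driven reporter units were dosed for 24 h; gain or loss of signal fitted against DMSO control.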
# [9] = ATG_ISRE_CIS: Attagene CIS-FACTORIAL HepG2 Assay for human Interferon Regulatory Factor 1 (IRF1) binding to an Interferon-Stimulated Response Element (ISRE) (AID 2282948); conditions: HepG2 ISRE cis-reporter (Attagene), mRNA transcription readout; actives raise or lower the signal
# Method in brief: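 Read-out: fluorescent RT-PCR products resolved by capillary electrophoresis, reporting endogenous transcription factor activity via ISRE-driven reporter mRNA in transfected HepG2 cells dosed for 24 h; gain or loss fitted relative to DMSO.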
# [10] = ATG_PBREM_CIS: Attagene CIS-FACTORIAL HepG2 Assay for human Phenobarbital-responsive Enhancer Module (PBREM) (AID 2282955); conditions: HepG2 PBREM cis-reporter, Attagene multiplexed transcription; actives raise or lower the signal
# Method in brief: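 Measures endogenous factor action on a phenobarbital-responsive enhancer module. HepG2 transiently carrying cis reporters, 24 h treatment, mRNA read-out by RT-PCR plus capillary electrophoresis.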
structure (smiles),measurement,setting,value
COc1cccc(C(=O)NN(C(=O)c2cc(C)cc(C)c2)C(C)(C)C)c1C,outcome,[1],inactive
same,outcome,[2],inactive
same,outcome,[3],inactive
same,outcome,[4],inactive
same,outcome,[5],inactive
same,outcome,[6],inactive
same,outcome,[7],inactive
C=C(C)[C@H]1Cc2c(ccc3c2O[C@@H]2COc4cc(OC)c(OC)cc4[C@@H]2C3=O)O1,outcome,[1],inactive
same,outcome,[8],inactive
same,outcome,[9],inactive
same,outcome,[2],inactive
same,outcome,[3],inactive
same,AC50,[4],0.0274 µM (active)
same,outcome,[5],inactive
same,outcome,[6],inactive
same,AC50,[7],0.0899 µM (active)
CNC(=O)Oc1cccc2c1OC(C)(C)O2,outcome,[1],inactive
same,outcome,[8],inactive
same,outcome,[9],inactive
same,outcome,[2],inactive
same,outcome,[4],inactive
same,outcome,[5],inactive
same,outcome,[6],inactive
same,AC50,[7],67.7 µM (active)
CCOP(=S)(Oc1cnc(C(C)(C)C)nc1)OC(C)C (stereo unspecified),outcome,[8],inactive
same,outcome,[9],inactive
same,outcome,[2],inactive
same,outcome,[3],inactive
same,outcome,[4],inactive
same,outcome,[5],inactive
same,AC50,[7],65.3 µM (active)
CN(C)NC(=O)CCC(=O)O,outcome,[9],inactive
same,outcome,[2],inactive
same,outcome,[3],inactive
same,outcome,[4],inactive
same,outcome,[5],inactive
same,outcome,[7],inactive
CNC(=O)ON=C(SC)C(=O)N(C)C,outcome,[2],inactive
same,outcome,[3],inactive
same,outcome,[4],inactive
same,outcome,[5],inactive
same,outcome,[6],inactive
same,outcome,[7],inactive
CCc1cnc(C2=NC(C)(C(C)C)C(=O)N2)c(C(=O)O)c1 (stereo unspecified),outcome,[8],inactive
same,outcome,[2],inactive
same,outcome,[3],inactive
same,outcome,[4],inactive
same,outcome,[5],inactive
same,outcome,[6],inactive
same,outcome,[7],inactive
same,outcome,[10],inactive
S=C1NCCN1,outcome,[2],inactive
same,outcome,[4],inactive
same,outcome,[5],inactive
same,outcome,[7],inactive
CC(=NC#N)N(C)Cc1ccc(Cl)nc1,outcome,[2],inactive
same,outcome,[4],inactive
same,outcome,[5],inactive
same,outcome,[6],inactive
same,outcome,[7],inactive
CSc1nc(NC(C)C)nc(NC(C)C)n1,outcome,[2],inactive
same,outcome,[3],inactive
same,outcome,[4],inactive
same,outcome,[5],inactive
same,outcome,[6],inactive
same,outcome,[7],inactive
CCOP(=S)(OCC)Oc1cc(C)nc(C(C)C)n1,outcome,[8],inactive
same,outcome,[2],inactive
same,outcome,[3],inactive
same,outcome,[4],inactive
same,outcome,[5],inactive
same,outcome,[6],inactive
same,outcome,[7],inactive
C#CC(C)(C)NC(=O)c1cc(Cl)cc(Cl)c1,outcome,[8],inactive
same,outcome,[2],inactive
same,outcome,[4],inactive
same,outcome,[5],inactive
same,outcome,[6],inactive
same,AC50,[7],50 µM (active)
CCNc1nc(Cl)nc(NC(C)(C)C#N)n1,outcome,[8],inactive
same,outcome,[2],inactive
same,outcome,[4],inactive
same,outcome,[5],inactive
same,outcome,[7],inactive
CCC(=NOC/C=C/Cl)C1=C(O)CC(C2CCOCC2)CC1=O (stereo unspecified),outcome,[8],inactive
same,outcome,[2],inactive
same,outcome,[3],inactive
same,outcome,[4],inactive
same,outcome,[5],inactive
same,outcome,[7],inactive
COP(=O)(OC)SCn1c(=O)oc2cc(Cl)cnc21,outcome,[8],inactive
same,outcome,[9],inactive
same,outcome,[2],inactive
same,outcome,[3],inactive
same,outcome,[4],inactive
same,outcome,[5],inactive
same,outcome,[7],inactive
COP(=O)(NC(C)=O)SC (stereo unspecified),outcome,[8],inactive
same,outcome,[2],inactive
same,outcome,[3],inactive
same,outcome,[4],inactive
same,outcome,[5],inactive
same,outcome,[7],inactive
CON=C(C(=O)OC)c1ccccc1CON=C(C)c1cccc(C(F)(F)F)c1,AC50,[9],12.6 µM (active)
same,outcome,[2],inactive
same,outcome,[3],inactive
same,outcome,[4],inactive
same,outcome,[5],inactive
same,AC50,[7],68.9 µM (active)
CCOC(=O)COc1cc(-c2nn(C)c(OC(F)F)c2Cl)c(F)cc1Cl,outcome,[8],inactive
same,outcome,[2],inactive
same,outcome,[4],inactive
same,outcome,[5],inactive
same,outcome,[7],inactive
CN(C)[C@@H]1C(=O)C(C(N)=O)=C(O)[C@@]2(O)C(=O)C3=C(O)c4c(O)cccc4[C@@](C)(O)[C@H]3[C@H](O)[C@@H]12,outcome,[2],inactive
same,outcome,[5],inactive
same,outcome,[6],inactive
same,outcome,[7],inactive
CC1=NNC(=O)N(/N=C/c2cccnc2)C1,outcome,[9],inactive
same,outcome,[2],inactive
same,outcome,[4],inactive
same,outcome,[5],inactive
same,outcome,[7],inactive
CN(C)C(=O)Nc1cccc(C(F)(F)F)c1,outcome,[9],inactive
same,outcome,[2],inactive
same,outcome,[4],inactive
same,outcome,[5],inactive
same,outcome,[6],inactive
same,outcome,[7],inactive
CCOP(=S)(OCC)OC(Cl)C(Cl)(Cl)Cl (stereo unspecified),outcome,[8],inactive
same,outcome,[2],inactive
same,outcome,[4],inactive
same,outcome,[5],inactive
same,outcome,[6],inactive
same,AC50,[7],32.9 µM (active)
same,outcome,[10],inactive
CCc1cccc(C)c1N(C(=O)CCl)C(C)COC (stereo unspecified),outcome,[9],inactive
same,outcome,[2],inactive
same,outcome,[3],inactive
same,outcome,[4],inactive
same,outcome,[5],inactive
same,outcome,[6],inactive
same,outcome,[7],inactive
C[N+]1(C)CCCCC1,outcome,[9],inactive
same,outcome,[2],inactive
same,outcome,[4],inactive
same,outcome,[5],inactive
same,outcome,[6],inactive
same,outcome,[7],inactive
same,outcome,[10],inactive
CCCCOC(=O)[C@@H](C)Oc1ccc(Oc2ccc(C#N)cc2F)cc1,outcome,[8],inactive
same,outcome,[9],inactive
same,outcome,[2],inactive
same,outcome,[4],inactive
same,outcome,[5],inactive
same,outcome,[7],inactive
O=C(O)c1cc(Oc2ccc(C(F)(F)F)cc2Cl)ccc1[N+](=O)[O-],outcome,[8],inactive
same,outcome,[2],inactive
same,outcome,[4],inactive
same,outcome,[5],inactive
same,outcome,[7],inactive
CCOP(=S)(OCC)SCCSCC,AC50,[8],15.4 µM (active)
same,outcome,[2],inactive
same,outcome,[4],inactive
same,outcome,[5],inactive
same,outcome,[7],inactive
same,AC50,[10],30.5 µM (active)
CC(C1CC1)C(O)(Cn1cncn1)c1ccc(Cl)cc1 (stereo unspecified),outcome,[2],inactive
same,outcome,[4],inactive
same,outcome,[5],inactive
same,outcome,[7],inactive
CCOP(=S)(OCC)Oc1ccc([N+](=O)[O-])cc1,outcome,[8],inactive
same,outcome,[9],inactive
same,outcome,[2],inactive
same,outcome,[4],inactive
same,outcome,[5],inactive
same,AC50,[7],50 µM (active)
Cc1nn(-c2cc(NS(C)(=O)=O)c(Cl)cc2Cl)c(=O)n1C(F)F,outcome,[2],inactive
same,outcome,[3],inactive
same,outcome,[4],inactive
same,outcome,[5],inactive
same,outcome,[6],inactive
same,outcome,[7],inactive
CCC(=O)Nc1ccc(Cl)c(Cl)c1,outcome,[2],inactive
same,outcome,[4],inactive
same,outcome,[5],inactive
same,outcome,[6],inactive
same,outcome,[7],inactive
CCCCN(CC)c1c([N+](=O)[O-])cc(C(F)(F)F)cc1[N+](=O)[O-],outcome,[8],inactive
same,outcome,[2],inactive
same,outcome,[3],inactive
same,outcome,[4],inactive
same,outcome,[5],inactive
same,outcome,[7],inactive
same,AC50,[10],14.9 µM (active)
CC(C)=CC1C(C(=O)OCN2C(=O)C3=C(CCCC3)C2=O)C1(C)C (stereo unspecified),outcome,[8],inactive
same,outcome,[9],inactive
same,outcome,[2],inactive
same,AC50,[4],50 µM (active)
same,outcome,[5],inactive
same,AC50,[7],64.6 µM (active)
CC(C)[C@H](C(=O)O[C@H](C#N)c1cccc(Oc2ccccc2)c1)c1ccc(Cl)cc1,outcome,[2],inactive
same,outcome,[3],inactive
same,outcome,[4],inactive
same,outcome,[5],inactive
same,outcome,[7],inactive
same,AC50,[10],9.24 µM (active)
CCOP(=O)(SC(C)CC)N1CCSC1=O (stereo unspecified),outcome,[2],inactive
same,outcome,[3],inactive
same,outcome,[4],inactive
same,outcome,[5],inactive
same,outcome,[7],inactive
CNC(=O)ON=C(C)SC,outcome,[8],inactive
same,outcome,[9],inactive
same,outcome,[2],inactive
same,outcome,[4],inactive
same,outcome,[5],inactive
same,outcome,[7],inactive
CCOP(=S)(OCC)Oc1ccc2c(C)c(Cl)c(=O)oc2c1,outcome,[8],inactive
same,outcome,[9],inactive
same,outcome,[2],inactive
same,outcome,[3],inactive
same,outcome,[4],inactive
same,outcome,[5],inactive
same,outcome,[7],inactive
CCCOc1nn(C(=O)NS(=O)(=O)c2ccccc2C(=O)OC)c(=O)n1C,outcome,[8],inactive
same,outcome,[9],inactive
same,outcome,[2],inactive
same,outcome,[4],inactive
same,outcome,[5],inactive
same,outcome,[7],inactive
CC[C@H](C)[C@H]1O[C@]2(C=C[C@@H]1C)C[C@@H]1C[C@@H](C/C=C(\C)[C@@H](O[C@H]3C[C@H](OC)[C@@H](O[C@H]4C[C@H](OC)[C@@H](NC)[C@H](C)O4)[C@H](C)O3)[C@@H](C)/C=C/C=C3\CO[C@@H]4[C@H](O)C(C)=C[C@@H](C(=O)O1)[C@]34O)O2,outcome,[9],inactive
same,outcome,[2],inactive
same,outcome,[4],inactive
same,outcome,[5],inactive
same,outcome,[7],inactive
